One test concerns the target Albumin (Bos taurus) (UniProt P02769). In words: bovine serum albumin binders on microarray, profiling panel, artefact control for SMM control protein annotation, biochemical, small-molecule microarray, Alexa647 label, 635/667 nm fluorescence (AID 1118).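 Further: score merges 667 nm emission intensity and signal-to-noise per printed compound spot.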 The settings on record: BSA-A647 binding, fluorescence 635 nm, higher = more signal.
The nature of test [1]: small-molecule microarray binders of probe aXIP, primary screen, biochemical, NeuroSMM set, 635/667 nm fluorescence (AID 1119).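 Further: probe is the protein aXip251-270 applied at 1 µg/mL to compound-printed slides; binding of probe to printed compounds measured as 667 nm fluorescence plus signal to noise.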 The settings on record: higher = more signal, called active from +8 up or from −8 down.
The nature of test [2]: small-molecule binders of probe aNOTCH3, primary screen, biochemical, small-molecule microarray, 635/667 nm fluorescence (AID 1120).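 Further: probe is a biotin-tagged antibody raised against NOTCH3 rather than NOTCH3 protein; score merges spot fluorescence near 667 nm with spot signal to noise.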 The settings on record: higher = more signal.
Test [3] in a line: small-molecule binders of probe aNOTCH2, primary screen, biochemical, small-molecule microarray, 635/667 nm fluorescence (AID 1121).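 Further: score merges feature fluorescence read at 667 nm with its signal to noise.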 The conditions noted are these: higher = more signal.
The target in test [4] is Carbonic anhydrase 2 (Homo sapiens) (UniProt P00918). In words: CAII small-molecule binders, profiling panel, biochemical, small-molecule microarray, Alexa647-labelled CAII (AID 1122). The settings on record: CAII-A647 binding fluorescence, higher = more signal.
Test [5] can be described thus: COS7 lysate on small-molecule microarray, probe aHis, 635 nm (AID 1123).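 Further: z-score combines 667nm fluorescence intensity with signal-to-noise per printed compound spot.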 The settings on record: COS7 cell lysate, fluorescence, higher = more signal.
Test [6] in a line: compound binding in COS7 lysate, probe aLAP1, primary screen, cell lysate, small-molecule microarray (AID 1124).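 Further: lysate comes from COS7 cells expressing LAP1 and is applied at 0.3 µg/mL; score merges spot fluorescence near 667 nm with signal-to-noise over triplicate slides.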 The conditions noted are these: probe aLAP1, fluorescence, higher = more signal.
A further test relates to Sam68 (KHDRBS1). In words: Sam68 small-molecule binders, primary screen, biochemical, small-molecule microarray, 635 nm fluorescence (AID 1125).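 Further: score merges 667 nm channel intensity with signal to noise over triplicate slides.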 The conditions noted are these: small-molecule microarray binding, higher = more signal.
Test [7] relates to Chordin-like protein 2 (CHRDL2). In words: CHRDL2 small-molecule binders, primary screen, biochemical, small-molecule microarray, 635 nm fluorescence (AID 1126).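 Further: printed compound slides probed with Chrdl2 protein at 4 µg/mL for 1 h at 4 C; score merges 667 nm emission intensity with signal to noise over three replicate slides.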 The settings on record: small-molecule microarray binding, fluorescence 635 nm; higher = more signal.
The target in test [8] is Concanavalin-A (Canavalia ensiformis) (UniProt P02866). In words: ConA small-molecule binders, primary screen, artefact control for SMM control protein annotation, biochemical, small-molecule microarray, Alexa647 label, 635 nm (AID 1127).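 Further: z combines 667 nm emission intensity with signal-to-noise across three replicate slides.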 The settings on record: ConA-A647 binding fluorescence, higher = more signal.
Sequence of Concanavalin-A (Canavalia ensiformis) (P02866 whole entry, looked up): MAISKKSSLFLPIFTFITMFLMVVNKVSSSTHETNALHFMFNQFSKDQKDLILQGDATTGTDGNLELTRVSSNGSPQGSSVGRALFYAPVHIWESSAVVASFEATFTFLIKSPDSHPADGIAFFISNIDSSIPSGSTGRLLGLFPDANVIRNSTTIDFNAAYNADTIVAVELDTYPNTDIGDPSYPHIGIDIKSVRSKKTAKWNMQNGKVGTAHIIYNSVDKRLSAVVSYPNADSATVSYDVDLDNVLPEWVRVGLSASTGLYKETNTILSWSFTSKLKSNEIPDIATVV
Test [9] can be described thus: anti-His antibody binders, primary screen, artefact control for SMM control protein annotation, biochemical, small-molecule microarray, 635 nm fluorescence (AID 1128).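 Further: score merges feature fluorescence with signal-to-noise for each printed compound spot.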 The settings on record: anti-His Alexa647 antibody binding, higher = more signal.
Test [10] concerns Human papillomavirus type 1a E7 protein (residues 1-88). In words: HPV1a E7 small-molecule binders, primary screen, biochemical, small-molecule microarray, residues 1-88, 635 nm (AID 1129). The settings on record: small-molecule microarray binding, fluorescence 635 nm; higher = more signal.
Test [11] has as its target Focal adhesion kinase 1 (Homo sapiens) (UniProt Q05397). In words: small-molecule microarray binders of FAK, primary screen, biochemical, 635/667 nm fluorescence, BSA, DTT (AID 1130).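 Further: composite of spot emission at 667 nm and signal to noise over triplicate slides.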 The conditions noted are these: PTK2 binding, 635 nm fluorescence, higher = more signal.
The subject of test [12] is Fibrinogen (Alexa647-labelled). In words: fibrinogen binders on compound microarrays, profiling panel, artefact control for SMM control-protein annotation, biochemical, small-molecule microarray, 635/667 nm fluorescence (AID 1131).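 Further: z-score merges 667 nm fluorescence with per-spot signal-to-noise over triplicate slides.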 The conditions noted are these: fibrinogen-A647 binding fluorescence, higher = more signal.
Test [13] deals with Follistatin (Homo sapiens) (UniProt P19883). In words: follistatin binders on small-molecule microarrays, primary screen, biochemical, small-molecule microarray, 635/667 nm fluorescence (AID 1132). The conditions noted are these: FST binding, 635 nm fluorescence, higher = more signal.
Sequence of Follistatin (Homo sapiens) (P19883 whole entry, looked up): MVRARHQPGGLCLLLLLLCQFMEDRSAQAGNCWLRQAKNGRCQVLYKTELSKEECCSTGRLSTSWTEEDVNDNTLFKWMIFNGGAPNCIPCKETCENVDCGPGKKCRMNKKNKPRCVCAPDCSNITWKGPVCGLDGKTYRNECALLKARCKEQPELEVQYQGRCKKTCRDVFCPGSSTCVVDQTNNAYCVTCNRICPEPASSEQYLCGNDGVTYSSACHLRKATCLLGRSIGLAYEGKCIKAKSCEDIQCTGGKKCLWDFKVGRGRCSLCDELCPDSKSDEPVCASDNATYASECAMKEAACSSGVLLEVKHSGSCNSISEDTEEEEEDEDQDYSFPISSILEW
Test [14] concerns the target Fibroblast growth factor 2 (Homo sapiens) (UniProt P09038). In words: FGF2 binders on small-molecule microarrays, primary screen, biochemical, small-molecule microarray, 635/667 nm fluorescence (AID 1133). The settings on record: small-molecule microarray binding, FGF2, fluorescence 635/667; higher = more signal.
Test [15] is described as follows: mitochondrial membrane potential change in A549 cells, profiling panel, cell-based, JC-1 fluorescence, basal, 24 h, 100 nL (AID 1138).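 Further: A549 lung adenocarcinoma cells under basal conditions with no added stimulus; test concentration not given here.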 The settings on record: higher = more signal.
In the next test the test system is Lefty1. In words: Lefty1 binders on small-molecule microarrays, primary screen, biochemical, small-molecule microarray, 635/667 nm fluorescence (AID 1139). The settings on record: small-molecule microarray binding, fluorescence 635/667; higher = more signal.
Test [16] deals with wheat germ agglutinin (Triticum aestivum), Alexa647-labelled. In words: wheat germ agglutinin binders on compound microarrays, profiling panel, artefact control for SMM control-protein annotation, biochemical, small-molecule microarray, 635/667 nm fluorescence (AID 1140).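 Further: score merges 667 nm feature emission with signal to noise over triplicate slides.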 The conditions noted are these: WGA-A647 binding, 635 nm fluorescence, higher = more signal.
In test [17] the target is Luciferin 4-monooxygenase (Photinus pyralis) (UniProt P08659). In words: firefly luciferase enzyme inhibitors, primary screen, biochemical, luminescence, purified enzyme, 2006 set (AID 1141).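 Further: cell-free assay with purified firefly luciferase at 100 ng per well in PBS; test concentration not given here.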 The conditions noted are these: SteadyGlo luminescence, 30 min, higher = more signal, called active from +8 up or from −8 down.
Sequence of Luciferin 4-monooxygenase (Photinus pyralis) (P08659 whole entry, looked up): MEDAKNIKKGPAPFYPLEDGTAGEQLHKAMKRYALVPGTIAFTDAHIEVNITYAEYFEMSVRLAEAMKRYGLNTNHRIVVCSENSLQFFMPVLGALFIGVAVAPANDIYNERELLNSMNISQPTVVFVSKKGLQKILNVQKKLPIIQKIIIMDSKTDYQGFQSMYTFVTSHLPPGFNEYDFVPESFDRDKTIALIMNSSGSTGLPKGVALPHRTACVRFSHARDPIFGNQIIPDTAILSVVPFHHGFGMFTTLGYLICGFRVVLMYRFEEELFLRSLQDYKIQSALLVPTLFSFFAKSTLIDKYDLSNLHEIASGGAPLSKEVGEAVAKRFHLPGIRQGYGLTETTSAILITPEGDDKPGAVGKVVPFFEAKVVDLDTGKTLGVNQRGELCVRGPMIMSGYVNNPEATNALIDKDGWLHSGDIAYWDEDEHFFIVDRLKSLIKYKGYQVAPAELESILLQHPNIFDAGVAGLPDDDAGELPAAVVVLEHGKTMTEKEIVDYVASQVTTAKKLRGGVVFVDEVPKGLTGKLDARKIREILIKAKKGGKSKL

Active and inactive are the calls of the source.

Sequence of Focal adhesion kinase 1 (Homo sapiens) (Q05397 whole entry, looked up): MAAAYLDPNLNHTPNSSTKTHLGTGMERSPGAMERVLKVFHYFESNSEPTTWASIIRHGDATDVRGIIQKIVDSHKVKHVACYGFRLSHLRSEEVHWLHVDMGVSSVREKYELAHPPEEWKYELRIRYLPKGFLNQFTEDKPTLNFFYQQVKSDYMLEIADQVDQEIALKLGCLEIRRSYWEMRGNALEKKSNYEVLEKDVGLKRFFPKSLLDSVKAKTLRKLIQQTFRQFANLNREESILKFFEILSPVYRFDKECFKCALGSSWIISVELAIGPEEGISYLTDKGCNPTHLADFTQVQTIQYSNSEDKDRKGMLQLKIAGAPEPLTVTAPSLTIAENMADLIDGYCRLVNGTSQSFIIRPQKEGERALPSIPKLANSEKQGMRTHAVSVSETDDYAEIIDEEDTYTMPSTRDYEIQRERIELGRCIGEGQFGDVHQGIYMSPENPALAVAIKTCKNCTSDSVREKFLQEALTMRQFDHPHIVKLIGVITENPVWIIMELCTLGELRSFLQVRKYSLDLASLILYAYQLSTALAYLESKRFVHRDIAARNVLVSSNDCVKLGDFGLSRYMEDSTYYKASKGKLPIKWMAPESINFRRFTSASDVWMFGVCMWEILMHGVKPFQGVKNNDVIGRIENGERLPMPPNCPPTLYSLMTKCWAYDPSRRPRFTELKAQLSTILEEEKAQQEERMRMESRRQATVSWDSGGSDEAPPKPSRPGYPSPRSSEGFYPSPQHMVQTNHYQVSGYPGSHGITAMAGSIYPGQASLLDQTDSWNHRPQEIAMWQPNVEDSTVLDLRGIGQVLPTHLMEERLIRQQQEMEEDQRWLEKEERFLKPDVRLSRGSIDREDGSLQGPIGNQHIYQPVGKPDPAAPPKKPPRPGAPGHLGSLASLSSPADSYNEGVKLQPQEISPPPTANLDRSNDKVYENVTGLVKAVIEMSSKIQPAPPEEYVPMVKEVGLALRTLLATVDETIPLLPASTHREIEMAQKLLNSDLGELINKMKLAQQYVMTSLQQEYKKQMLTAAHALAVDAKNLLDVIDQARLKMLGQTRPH
Sequence of Albumin (Bos taurus) (P02769 whole entry, looked up): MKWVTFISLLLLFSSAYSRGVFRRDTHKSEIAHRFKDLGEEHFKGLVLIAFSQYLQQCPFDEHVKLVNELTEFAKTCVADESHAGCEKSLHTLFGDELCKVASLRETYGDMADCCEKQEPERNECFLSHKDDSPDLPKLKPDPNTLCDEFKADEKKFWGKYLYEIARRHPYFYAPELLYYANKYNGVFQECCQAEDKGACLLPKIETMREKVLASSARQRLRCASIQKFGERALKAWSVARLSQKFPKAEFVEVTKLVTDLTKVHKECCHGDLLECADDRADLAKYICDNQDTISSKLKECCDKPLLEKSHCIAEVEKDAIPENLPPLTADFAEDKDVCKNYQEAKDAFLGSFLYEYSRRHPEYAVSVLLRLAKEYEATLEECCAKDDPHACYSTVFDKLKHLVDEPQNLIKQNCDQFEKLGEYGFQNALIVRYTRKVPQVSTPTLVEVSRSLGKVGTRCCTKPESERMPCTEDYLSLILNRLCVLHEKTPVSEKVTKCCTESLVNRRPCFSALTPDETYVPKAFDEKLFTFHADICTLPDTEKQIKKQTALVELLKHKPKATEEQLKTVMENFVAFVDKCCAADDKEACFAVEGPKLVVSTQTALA
Sequence of Fibroblast growth factor 2 (Homo sapiens) (P09038 whole entry, looked up): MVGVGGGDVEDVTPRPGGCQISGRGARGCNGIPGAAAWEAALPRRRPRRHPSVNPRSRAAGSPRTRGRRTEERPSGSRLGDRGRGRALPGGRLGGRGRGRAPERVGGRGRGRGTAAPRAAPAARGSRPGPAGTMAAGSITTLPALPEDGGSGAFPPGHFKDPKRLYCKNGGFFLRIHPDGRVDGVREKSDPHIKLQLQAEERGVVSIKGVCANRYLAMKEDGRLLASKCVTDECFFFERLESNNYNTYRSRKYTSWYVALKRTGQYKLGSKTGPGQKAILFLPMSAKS

On to `C=C(COC)C(=O)CC[C@H](OC(C)=O)c1cccc(OCCO)c1`, for which the composite z-score with Albumin (Bos taurus) is -0.768; in test [2], -0.165; in [3] it was -0.154; in test [4], 0.358; in test [5] it was 0.451; in test [6], 0.775. In addition, the composite z-score with Sam68 (KHDRBS1) was 0.151; in test [7], -0.298; in test [8], -0.935; in [9], -0.704; in test [10], -0.586; in [11], -0.138. The composite z-score was -0.708 in test [12]; 1.2 in [13]; 1.49 in test [14]; -0.332 with Lefty1; -1.16 in [16]. Also, the composite Z-score in test [1] is 0.157 (inactive). Besides, the z-score in test [15] was -0.37; in test [17], -0.679 (inactive).

As to `COCCOC(=O)N1C(=O)[C@@]2(c3cc(C#CCC(C(=O)OC)C(=O)OC)ccc31)[C@H](C(=O)N1CCN(c3ncccn3)CC1)[C@H]1C(=O)O[C@H](c3ccccc3)[C@H](c3ccccc3)N1[C@@H]2c1ccc(OCCO)cc1`, the composite z-score was 0.727 with Albumin (Bos taurus); 0.0097 in test [2]; -0.14 in test [3]; 0.323 in test [4]; 1.35 in [5]; 0.522 in [6]. Besides, the composite z-score was 1.3 with Sam68 (KHDRBS1); 0.17 in test [7]; 1.09 in test [8]; 1.61 in test [9]; 1.19 in [10]; 0.21 in test [11]. For the same molecule, the composite z-score in test [12] is 0.993; in test [13] it was 1.24; in [14], 1.2; in the test with Lefty1, 0.733; in test [16], 0.945. Further, the composite Z-score in test [1] is 1.44 (inactive). For the same molecule, the z-score in test [15] is -1.31; in test [17], -0.59 (inactive).

As for `CC(C)OC(=O)CC(=O)CC(O)c1ccc(C#N)cc1` (stereo not given), the composite z-score is -0.181 with Albumin (Bos taurus); -0.0377 in [2]; 0.174 in [3]; 0.0258 in [4]; 0.657 in test [5]; 0.649 in [6]. Moreover, the composite z-score with Sam68 (KHDRBS1) is 0.438; in test [7] it was -1.19; in test [8], -0.6; in test [9] it was 0.548; in test [10] it was 1.14; in test [11] it was 0.762. The composite z-score in [12] is 1.04; in [13], -0.337; in [14], -0.581; with Lefty1, -0.783; in test [16], 0.731. Also, the composite Z-score in [1] is 0.0371 (inactive). Besides, the figures for the z-score in test [15] and in test [17] were 0.409 and 0.902 (inactive), respectively.

Consider `N#Cc1ccc(NN2C(C(O)C3CCCCC3)C=CC3C(=O)N(c4ccccc4)C(=O)C32)cc1` (stereo not given), for which the composite z-score amounted to 0.919 with Albumin (Bos taurus); 0.459 in test [2]; 0.0636 in test [3]; 0.184 in test [4]; 2.62 in test [5]; 0.236 in test [6]. Besides, the composite z-score in the test with Sam68 (KHDRBS1) is 1.29; in test [7] it was -0.915; in [8] it was 1.21; in test [9], 0.422; in test [10] it was 1.27; in test [11], 0.533. For the same molecule, the composite z-score was 1.03 in test [12]; 1.27 in test [13]; -0.252 in test [14]; 0.058 in the test with Lefty1; 0.847 in test [16]. The composite Z-score in test [1] was 0.417 (inactive). Moreover, the z-score in test [15] is -0.309; in [17], -0.394 (inactive).

`O=C1C2C=CC(C(O)c3ccc(-c4ccccc4)s3)N(n3cnnc3)C2C(=O)N1Cc1ccccc1` (stereo not given): the composite z-score with Albumin (Bos taurus) is -0.314; in test [2] it was 0.0519; in test [3], -0.0467; in [4], 0.465; in test [5] it was 0.942; in [6], 0.253. Further, the composite z-score with Sam68 (KHDRBS1) was 0.145; in test [7], -0.42; in test [8], 0.615; in test [9] it was 1.46; in [10], -0.283; in [11] it was 0.0347. Moreover, the composite z-score is 0.708 in test [12]; -0.279 in test [13]; -0.625 in [14]; -0.69 in the test on Lefty1; 0.525 in test [16]. Also, the composite Z-score in test [1] was -0.34 (inactive). Further, the values for the z-score in [15] and in test [17] were -1.32 and 1.77 (inactive), respectively.

(Values after PubChem BioAssay.)
